This note sets out measurements from PubChem BioAssay.

For orientation: inhibition means the relative decrease from the control value, in per cent.

Molecules are shown by their SMILES. Unmarked numbers belong to inactive results. Activity calls are given as the source filed them.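 How the source made its calls, unless noted: active means mean inhibition above 46.5%, the solvent-only control mean plus 3 SD; inactive means the rest.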

The subject of test [1] is transactivating tegument protein VP16 (Human herpesvirus 1). As to the kind of experiment: VP16 transactivation reporter inhibitors, counter-screen for SRC2 inhibitor project, cell-based, luminescence, single concentration (AID 652007; in the data active means inhibition above about 36%). The settings on record: cell-based VP16 transactivation luciferase reporter, at 8.9 µM, stronger effect = higher value. (In general: Counterscreens check selectivity or assay interference.)

For test [2], the target named is Nuclear receptor coactivator 2 (Homo sapiens) (UniProt Q15596). Nature of the test: SRC2 coactivator transcriptional activity inhibitors, confirmation, cell-based, luminescence, HEK293, triplicate (AID 652008).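 Further: 0% = DMSO-treated cells and 100% = Gossypol at 36 µM.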 The settings on record: HEK293 GAL4-SRC2 luciferase reporter, at 8.9 µM, stronger effect = higher value. In general terms: In a reporter assay the amount or activity of a reporter protein is the signal.
Nuclear receptor coactivator 2 (Homo sapiens), sequence (Q15596 whole entry, looked up, the tested form may be a part): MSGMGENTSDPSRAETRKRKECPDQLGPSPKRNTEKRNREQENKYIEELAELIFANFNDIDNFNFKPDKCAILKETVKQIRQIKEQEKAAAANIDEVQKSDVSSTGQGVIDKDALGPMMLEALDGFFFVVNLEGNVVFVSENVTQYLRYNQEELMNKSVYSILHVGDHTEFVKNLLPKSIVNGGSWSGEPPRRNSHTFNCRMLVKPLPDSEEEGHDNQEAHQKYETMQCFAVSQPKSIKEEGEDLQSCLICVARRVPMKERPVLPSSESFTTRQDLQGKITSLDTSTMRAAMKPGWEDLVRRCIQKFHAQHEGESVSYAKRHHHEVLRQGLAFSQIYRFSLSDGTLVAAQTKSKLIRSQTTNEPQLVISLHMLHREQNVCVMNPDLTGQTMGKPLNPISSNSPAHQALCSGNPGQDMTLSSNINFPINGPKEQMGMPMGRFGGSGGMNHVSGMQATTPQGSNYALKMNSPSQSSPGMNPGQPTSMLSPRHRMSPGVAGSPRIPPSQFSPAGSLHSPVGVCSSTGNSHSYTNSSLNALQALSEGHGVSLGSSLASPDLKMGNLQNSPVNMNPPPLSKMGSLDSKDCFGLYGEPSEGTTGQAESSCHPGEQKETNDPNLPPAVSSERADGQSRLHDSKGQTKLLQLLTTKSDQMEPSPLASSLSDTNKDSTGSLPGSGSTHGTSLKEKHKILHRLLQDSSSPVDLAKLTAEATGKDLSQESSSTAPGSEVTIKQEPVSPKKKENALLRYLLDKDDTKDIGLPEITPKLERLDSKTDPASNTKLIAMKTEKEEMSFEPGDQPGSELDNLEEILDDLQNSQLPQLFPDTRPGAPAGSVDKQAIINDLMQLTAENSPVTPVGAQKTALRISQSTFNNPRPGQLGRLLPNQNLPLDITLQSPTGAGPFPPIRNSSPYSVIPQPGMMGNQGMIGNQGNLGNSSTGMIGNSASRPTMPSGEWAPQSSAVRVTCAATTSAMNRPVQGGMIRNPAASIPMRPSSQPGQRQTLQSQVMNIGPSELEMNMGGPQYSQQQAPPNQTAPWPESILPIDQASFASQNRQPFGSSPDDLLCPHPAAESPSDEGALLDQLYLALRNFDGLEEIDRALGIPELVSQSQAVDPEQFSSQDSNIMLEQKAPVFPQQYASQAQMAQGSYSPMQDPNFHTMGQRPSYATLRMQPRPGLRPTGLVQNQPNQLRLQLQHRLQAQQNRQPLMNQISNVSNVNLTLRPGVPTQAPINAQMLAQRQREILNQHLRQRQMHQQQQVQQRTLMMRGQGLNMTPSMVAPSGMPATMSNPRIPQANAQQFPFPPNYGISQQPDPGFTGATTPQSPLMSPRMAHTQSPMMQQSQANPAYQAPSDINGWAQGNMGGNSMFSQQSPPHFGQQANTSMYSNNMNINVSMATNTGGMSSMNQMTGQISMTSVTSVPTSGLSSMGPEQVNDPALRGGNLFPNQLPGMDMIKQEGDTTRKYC

Turning to `Cn1nnnc1Sc1ncnc2scc(-c3cccc(S(C)(=O)=O)c3)c12`, the inhibition in test [1] is 21.7%; in test [2], 2.26%.

Regarding `COc1cc(N(C(C)=O)c2ccc(O)cc2)c2ncccc2c1`, the inhibition in test [1] was 1.2%; in test [2] it was 2.41%.

As for `COc1ccc(N2CCN(C(=O)CCCCCn3c(=S)[nH]c4ccc(N5CCOCC5)cc4c3=O)CC2)cc1`, the inhibition in test [1] was -3.27%; in test [2] it was -4.46%.

For the compound `NC(Cc1ccc(Cl)cc1)c1csc(NC(=O)NCC2CCCCC2)n1` (configuration not stated), the inhibition in test [1] is -2.01%; in test [2], 3.16%.

Consider `CN1/C(=C/C=C/c2n(C)c3cc([N+](=O)[O-])c([N+](=O)[O-])cc3[n+]2C)C(C)(C)c2ccccc21`, for which the results for the inhibition in test [1] and in test [2] were 3.99% and -3.59%, respectively.

In the case of `COc1ccccc1-c1cc2nc(C)c(CCC(=O)NCc3ccco3)c(C)n2n1`, the results for the inhibition in test [1] and in test [2] were -5.98% and 17.5%, respectively.

Turning to `CC1(C)CC(=O)C/C(=N/Nc2nc3ccccc3s2)C1`, the inhibition in test [1] is -61.5%; in test [2], -13.5%.

`CCc1ccc(C(=O)N2CCN(c3ccc(NC(=O)c4cccnc4)cc3)CC2)cc1`: the values for the inhibition in test [1] and in test [2] were -14.2% and -9.49%, respectively.

With `CCCCCCC(=O)N(O)C1CC(=O)N(c2ccc(C)cc2)C1=O` (configuration not stated), the results for the inhibition in test [1] and in test [2] were 9.6% and 39.9%, respectively.

On to `COc1cc(NC(=O)CSCC(=O)Nc2cccc(C(F)(F)F)c2)c(Cl)cc1Cl`, for which the inhibition is 5.02% in test [1] and 5.14% in test [2].

With `COc1ccc(-c2nnc(SCc3cccc(F)c3)n2-c2ccccc2)cc1`, the inhibition in test [1] is -12.4%; in test [2], -7.06%.

Regarding `O=C(O)CCC(=O)Nc1cccc(-c2csc(-c3ccccc3)n2)c1`, the inhibition in test [1] was 47.1% (active); in test [2], 34.6%.

In the case of `COC(=O)c1c(N)sc(C(=O)NCCc2ccccc2)c1C`, the inhibition in test [1] is -1.83%; in test [2], 49.4% (active).

With `CCC(=O)Nc1ccc(NC(=O)c2oc3ccccc3c2C)cc1`, the inhibition in test [1] was -12.3%; in test [2], 38.1%.

For `Cc1ccc(CC2C(=O)N(c3cc(C)ccc3C)C(=O)C2C)cc1` (configuration not stated), the inhibition is 0.03% in test [1] and 9.44% in test [2].

For `COc1ccc(NS(=O)(=O)c2ccc(OC)c(N(C)S(=O)(=O)c3ccc(Cl)cc3)c2)cc1`, the results for the inhibition in test [1] and in test [2] were 17.3% and 31.2%, respectively.

On to `Cn1c(=O)c2[nH]c(CCCc3ccc([N+](=O)[O-])cc3)nc2n(C)c1=O`, for which the inhibition in test [1] is -19.8%; in test [2], 5.32%.

As for `COC(=O)c1ccc(CN2CCc3ccc(NC(=O)c4ccncc4)cc3C2)cc1`, the inhibition in test [1] was -9.32%; in test [2] it was 26.8%.

With `CCCCN1CC(COCc2ccccc2)Oc2cccc(NCc3cc(OC)c(OC)c(OC)c3)c2S1(=O)=O` (configuration not stated), the inhibition in test [1] is -12.2%; in test [2] it was 13.4%.

Turning to `O=C(COc1ccc([N+](=O)[O-])cc1)Nc1ccc(C(=O)NCc2cccnc2)cc1`, the inhibition in test [1] is -13.3%; in test [2], 27.8%.

On to `COc1ccccc1C(C)NC(=O)C1CCN(S(=O)(=O)c2cccs2)CC1` (configuration not stated), for which the inhibition in test [1] is -3.74%; in test [2] it was 6.18%.

`COc1ccc([C@H]2CC(=O)C=C(c3ccc(Oc4ccccc4)cc3)C2)cc1OC`: the inhibition in test [1] is 10.7%; in test [2], 15.4%.

On to `CC(C)(C)c1ccc(C(=O)CCC(=O)OCC(=O)NCCc2ccc(S(N)(=O)=O)cc2)cc1`, for which the inhibition was 26.1% in test [1] and 37.1% in test [2].

On to `O=C(NC(c1ccc(F)cc1)c1ccc2ccccc2n1)C1CCN(CCOc2ccc(F)cc2)CC1` (configuration not stated), for which the results for the inhibition in test [1] and in test [2] were -1.57% and -16.5%, respectively.

`O=C(Nc1ccncc1)c1c(Cl)cccc1Cl`: the values for the inhibition in test [1] and in test [2] were -4.71% and 12.5%, respectively.

As to `Cn1nnnc1Sc1ncnc2scc(-c3ccc(Br)cc3)c12`, the inhibition in test [1] was 25%; in test [2], 37.2%.

Take `CC(C)c1ccccc1NC(=O)COC(=O)CCN1C(=O)/C(=C\C=C\c2ccccc2)SC1=S`: the inhibition in test [1] was 45.2% (active); in test [2], 77.6% (active).

Take `CCN1CCN(Cc2ccc(NC(=O)c3cccc(-c4ccc5nc(NC(=O)C6CC6)sc5n4)c3)cc2C(F)(F)F)CC1`: the inhibition in test [1] was 24.5%; in test [2], 58.1% (active).

For the compound `COc1ccc(OCC(=O)Nc2ccc3c(c2)C(=O)NC3=O)cc1`, the inhibition is -1.89% in test [1] and -9.88% in test [2].

For the compound `CCOC(=O)CSc1[nH]c2cc(OC)ccc2c1[N+](=O)[O-]`, the results for the inhibition in test [1] and in test [2] were -31.1% and 3.3%, respectively.

As to `CC(C)(CO)CNC(=O)CCc1nnc(-c2ccc(-c3ccccc3)cc2)o1`, the inhibition is 0.83% in test [1] and -13.5% in test [2].
